# Assay results: PubChem BioAssay
# Records with an inconclusive call do not appear. The source made the active and inactive calls.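 How the source made its calls, unless noted: active means compounds killing one labelled cell type while sparing the other, by normalised counts and ratio limits, not self-fluorescent; inactive means the rest.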
# Columns and labels:
# [1] = EMT-state selective cytotoxicity in co-culture – imaging, PC-3E GFP, TEM4-18 mCherry, primary screen (AID 1345086); conditions: PC-3E GFP / TEM4-18 mCherry co-culture, imaging cell counts, at 1 µM; for red/green cell ratio (normalised): actives lie on both sides, counts scaled to control wells, 1 = unselective;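 on all read-outs here: cells exposed to compound for 72 h before imaging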;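 on red/green cell ratio (normalised): normalised mesenchymal count divided by normalised epithelial count so high means epithelial killing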
# [2] = test system: Aerobactin synthetase IucA (Klebsiella pneumoniae); experiment: inhibition of K. pneumoniae IucA enzyme – biochemical, Tocris library, absorbance (AID 1345561; call rule not given here;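 further: 100% = enzyme without compound and 0% = no enzyme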); conditions: purified IucA enzyme assay, absorbance (OD) read-out; stronger effect = lower value;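 tested at 8 µM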
# [3] = viability loss in pontine glioma line – cell-based, SU-DIPG-XVII, MIPE5.0, CellTiter-Glo, qHTS, dose response (AID 1347060; cut-off not given, nearly all actives have AC50 up to about 26 µM;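 on AC50: cells exposed to compound for 48 hours before viability readout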); conditions: CellTiter-Glo ATP luminescence
# [4] = viability loss in pontine glioma line – cell-based, SU-DIPG-XIII, MIPE4.0, CellTiter-Glo, qHTS, dose response (AID 1347061; cut-off not given, nearly all actives have AC50 up to about 37 µM;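 further: cells exposed to compound for 48 hours before readout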); conditions: CellTiter-Glo ATP luminescence
# [5] = viability loss in pontine glioma line – cell-based, JHH-DIPG-1, MIPE4.0, CellTiter-Glo, qHTS, dose response (AID 1347062; cut-off not given, nearly all actives have AC50 up to about 27 µM;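 on AC50: cells exposed to compound for two days before readout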); conditions: JHH-DIPG-1 viability, CellTiter-Glo ATP luminescence
# [6] = viability loss in pontine glioma line – cell-based, SU-DIPG-XIII, MIPE5.0, CellTiter-Glo, qHTS, dose response (AID 1347064; cut-off not given, nearly all actives have AC50 up to about 23 µM;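 on AC50: cells exposed to compound for 48 hours before the viability read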); conditions: CellTiter-Glo ATP luminescence
# [7] = viability loss in pontine glioma line – cell-based, SU-DIPG-IV, MIPE4.0, CellTiter-Glo, qHTS, dose response (AID 1347063; cut-off not given, nearly all actives have AC50 up to about 30 µM;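 further: compound exposure lasted 48 hours before the viability readout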); conditions: CellTiter-Glo ATP luminescence
# [8] = measured here: epithelial PC-3E GFP cell survival
# [9] = measured here: mesenchymal TEM4-18 mCherry cell survival
structure (smiles),measurement,setting,value
CS(=O)(=O)Nc1ccc([N+](=O)[O-])cc1Oc1ccccc1,red/green cell ratio (normalised),[1],0.96 (inactive)
same,normalised cell number,[1]; [8],1.05
same,normalised cell number,[1]; [9],1.01
same,remaining activity,[2],111% (inactive)
same,outcome,[3],inactive
same,outcome,[4],inactive
same,outcome,[5],inactive
same,outcome,[6],inactive
c1ccc(CN(CC2=NCCN2)c2ccccc2)cc1,red/green cell ratio (normalised),[1],1.08 (inactive)
same,normalised cell number,[1]; [8],1.24
same,normalised cell number,[1]; [9],1.34
same,remaining activity,[2],98.2% (inactive)
COC(=O)Nc1nc2ccc(S(=O)c3ccccc3)cc2[nH]1 (stereo not given),red/green cell ratio (normalised),[1],0.97 (inactive)
same,normalised cell number,[1]; [8],0.97
same,normalised cell number,[1]; [9],0.95
same,AC50,[3],18.6 µM (active)
O=C(O)CN1C(=O)c2cccc3cccc(c23)C1=O,red/green cell ratio (normalised),[1],1.28 (inactive)
same,normalised cell number,[1]; [8],1
same,normalised cell number,[1]; [9],1.28
same,remaining activity,[2],110% (inactive)
CN1CCC[C@@H]1CCO[C@](C)(c1ccccc1)c1ccc(Cl)cc1,red/green cell ratio (normalised),[1],1.23 (inactive)
same,normalised cell number,[1]; [8],1.06
same,normalised cell number,[1]; [9],1.3
same,remaining activity,[2],109% (inactive)
same,outcome,[4],inactive
Cc1nc2sccn2c(=O)c1CCN1CCC(=C(c2ccc(F)cc2)c2ccc(F)cc2)CC1,red/green cell ratio (normalised),[1],1.18 (inactive)
same,normalised cell number,[1]; [8],1.16
same,normalised cell number,[1]; [9],1.38
same,remaining activity,[2],122% (inactive)
CN1CCN2c3ccccc3Cc3ccccc3C2C1 (stereo not given),red/green cell ratio (normalised),[1],1.03 (inactive)
same,normalised cell number,[1]; [8],1.24
same,normalised cell number,[1]; [9],1.28
same,remaining activity,[2],115% (inactive)
same,outcome,[4],inactive
same,outcome,[5],inactive
same,outcome,[7],inactive
CC1(C)NC(=O)N(c2ccc([N+](=O)[O-])c(C(F)(F)F)c2)C1=O,red/green cell ratio (normalised),[1],1.15 (inactive)
same,normalised cell number,[1]; [8],1.25
same,normalised cell number,[1]; [9],1.43
same,remaining activity,[2],120% (inactive)
same,outcome,[5],inactive
same,outcome,[7],inactive
same,outcome,[6],inactive
Cc1cc2c(C(C)C)c(O)c(O)c(C=O)c2c(O)c1-c1c(C)cc2c(C(C)C)c(O)c(O)c(C=O)c2c1O,red/green cell ratio (normalised),[1],0.91 (inactive)
same,normalised cell number,[1]; [8],1.04
same,normalised cell number,[1]; [9],0.95
same,remaining activity,[2],103% (inactive)
same,AC50,[3],7.42 µM (active)
same,AC50,[4],23.5 µM (active)
same,AC50,[5],18.7 µM (active)
same,AC50,[7],18.7 µM (active)
same,AC50,[6],10.5 µM (active)
COc1cc([C@H]2Oc3cc([C@H]4Oc5cc(O)cc(O)c5C(=O)[C@@H]4O)ccc3O[C@@H]2CO)ccc1O,red/green cell ratio (normalised),[1],0.97 (inactive)
same,normalised cell number,[1]; [8],0.9
same,normalised cell number,[1]; [9],0.88
same,outcome,[3],inactive
same,outcome,[4],inactive
same,outcome,[5],inactive
CSc1ccc2c(c1)C(N1CCN(C)CC1)Cc1ccccc1S2 (stereo not given),red/green cell ratio (normalised),[1],1.1 (inactive)
same,normalised cell number,[1]; [8],0.72
same,normalised cell number,[1]; [9],0.79
same,remaining activity,[2],107% (inactive)
CCN(CC)CCOCCOC(=O)C1(c2ccccc2)CCCC1,red/green cell ratio (normalised),[1],1.27 (inactive)
same,normalised cell number,[1]; [8],1
same,normalised cell number,[1]; [9],1.28
same,remaining activity,[2],92.5% (inactive)
CCCCNc1c(C(=O)OCC)c(C)nc2c1cnn2CC,red/green cell ratio (normalised),[1],1.16 (inactive)
same,normalised cell number,[1]; [8],0.85
same,normalised cell number,[1]; [9],0.98
same,remaining activity,[2],94.8% (inactive)
CC(C)(Oc1ccc(Cl)cc1)C(=O)O,red/green cell ratio (normalised),[1],0.77 (inactive)
same,normalised cell number,[1]; [8],1.11
same,normalised cell number,[1]; [9],0.86
same,remaining activity,[2],92.9% (inactive)
COC(=O)Nc1nc2ccc(C(=O)c3cccs3)cc2[nH]1,red/green cell ratio (normalised),[1],1.09 (inactive)
same,normalised cell number,[1]; [8],0.15
same,normalised cell number,[1]; [9],0.17
same,remaining activity,[2],122% (inactive)
same,AC50,[3],0.148 µM (active)
same,AC50,[6],0.833 µM (active)
O=C(OCc1ccccc1)c1ccccc1,red/green cell ratio (normalised),[1],0.83 (inactive)
same,normalised cell number,[1]; [8],1.34
same,normalised cell number,[1]; [9],1.11
CCOC(=O)C1=C[C@]2(CC)CCCN3CCc4c(n1c1ccccc41)[C@@H]32,red/green cell ratio (normalised),[1],0.75 (inactive)
same,normalised cell number,[1]; [8],1.28
same,normalised cell number,[1]; [9],0.96
same,remaining activity,[2],107% (inactive)
same,AC50,[4],26.4 µM (active)
same,AC50,[5],11.8 µM (active)
same,AC50,[7],16.6 µM (active)
COc1ccc(CN(CCN(C)C)c2ccccn2)cc1,red/green cell ratio (normalised),[1],1.1 (inactive)
same,normalised cell number,[1]; [8],1.02
same,normalised cell number,[1]; [9],1.12
same,remaining activity,[2],118% (inactive)
NC(N)=NC(=O)Cc1c(Cl)cccc1Cl,red/green cell ratio (normalised),[1],0.93 (inactive)
same,normalised cell number,[1]; [8],1.04
same,normalised cell number,[1]; [9],0.96
same,remaining activity,[2],114% (inactive)
O=c1c(O)c(-c2ccc(O)c(O)c2)oc2cc(O)cc(O)c12,red/green cell ratio (normalised),[1],0.91 (inactive)
same,normalised cell number,[1]; [8],1.15
same,normalised cell number,[1]; [9],1.04
same,remaining activity,[2],113% (inactive)
same,outcome,[3],inactive
same,outcome,[6],inactive
Nc1c(Br)cc(Br)cc1CNC1CCC(O)CC1 (stereo not given),red/green cell ratio (normalised),[1],0.72 (inactive)
same,normalised cell number,[1]; [8],1.16
same,normalised cell number,[1]; [9],0.84
same,remaining activity,[2],105% (inactive)
Cc1oncc1C(=O)Nc1ccc(C(F)(F)F)cc1,red/green cell ratio (normalised),[1],0.74 (inactive)
same,normalised cell number,[1]; [8],1.34
same,normalised cell number,[1]; [9],0.99
same,remaining activity,[2],91.8% (inactive)
same,outcome,[5],inactive
same,outcome,[6],inactive
O=C1CCc2cc(OCCCCc3nnnn3C3CCCCC3)ccc2N1,red/green cell ratio (normalised),[1],1.09 (inactive)
same,normalised cell number,[1]; [8],0.86
same,normalised cell number,[1]; [9],0.94
same,remaining activity,[2],118% (inactive)
same,outcome,[3],inactive
same,outcome,[4],inactive
same,outcome,[5],inactive
same,outcome,[7],inactive
same,outcome,[6],inactive
CC(=O)Nc1ccc(O)cc1,red/green cell ratio (normalised),[1],1.05 (inactive)
same,normalised cell number,[1]; [8],1.11
same,normalised cell number,[1]; [9],1.16
same,remaining activity,[2],121% (inactive)
same,outcome,[4],inactive
same,outcome,[5],inactive
Cc1scc2c1N(C(=O)CN1CCN(C)CC1)c1ccccc1NC2=O,red/green cell ratio (normalised),[1],1.05 (inactive)
same,normalised cell number,[1]; [8],0.88
same,normalised cell number,[1]; [9],0.92
same,remaining activity,[2],94.5% (inactive)
CCC(C)n1ncn(-c2ccc(N3CCN(c4ccc(OC[C@H]5CO[C@](Cn6cncn6)(c6ccc(Cl)cc6Cl)O5)cc4)CC3)cc2)c1=O (stereo not given in full),red/green cell ratio (normalised),[1],0.8 (inactive)
same,normalised cell number,[1]; [8],1.27
same,normalised cell number,[1]; [9],1.01
same,outcome,[3],inactive
same,outcome,[4],inactive
same,outcome,[5],inactive
CC1=NN(c2ccccc2)C(=O)C1,red/green cell ratio (normalised),[1],0.88 (inactive)
same,normalised cell number,[1]; [8],1.15
same,normalised cell number,[1]; [9],1.01
same,remaining activity,[2],85.6% (inactive)
same,outcome,[3],inactive
same,outcome,[4],inactive
same,outcome,[5],inactive
same,outcome,[7],inactive
same,outcome,[6],inactive
C[C@](N)(Cc1ccc(O)c(O)c1)C(=O)O,red/green cell ratio (normalised),[1],1.05 (inactive)
same,normalised cell number,[1]; [8],0.98
same,normalised cell number,[1]; [9],1.03
same,remaining activity,[2],110% (inactive)
same,outcome,[3],inactive
same,outcome,[4],inactive
same,outcome,[7],inactive
